From the supplement of paper PMC11732987, “Enantioselective OTUD7B fragment discovery through chemoproteomics screening and high-throughput optimisation” (Communications Chemistry, 2025)

Key:
Test in all cases: log2 ratio of Biotin-Ahx-Ub-VS probe labelling (fragment/DMSO); higher = less target engagement (more negative = stronger competition), active = hit call of the paper (q ≤ 0.05, log2 ratio ≤ -1)
Settings in all cases: compound concentration: 200 uM; treatment time: 3 h
[1] = molecular target: T1, USP42 (UniProt Q9H9J4)
T1 sequence (whole entry): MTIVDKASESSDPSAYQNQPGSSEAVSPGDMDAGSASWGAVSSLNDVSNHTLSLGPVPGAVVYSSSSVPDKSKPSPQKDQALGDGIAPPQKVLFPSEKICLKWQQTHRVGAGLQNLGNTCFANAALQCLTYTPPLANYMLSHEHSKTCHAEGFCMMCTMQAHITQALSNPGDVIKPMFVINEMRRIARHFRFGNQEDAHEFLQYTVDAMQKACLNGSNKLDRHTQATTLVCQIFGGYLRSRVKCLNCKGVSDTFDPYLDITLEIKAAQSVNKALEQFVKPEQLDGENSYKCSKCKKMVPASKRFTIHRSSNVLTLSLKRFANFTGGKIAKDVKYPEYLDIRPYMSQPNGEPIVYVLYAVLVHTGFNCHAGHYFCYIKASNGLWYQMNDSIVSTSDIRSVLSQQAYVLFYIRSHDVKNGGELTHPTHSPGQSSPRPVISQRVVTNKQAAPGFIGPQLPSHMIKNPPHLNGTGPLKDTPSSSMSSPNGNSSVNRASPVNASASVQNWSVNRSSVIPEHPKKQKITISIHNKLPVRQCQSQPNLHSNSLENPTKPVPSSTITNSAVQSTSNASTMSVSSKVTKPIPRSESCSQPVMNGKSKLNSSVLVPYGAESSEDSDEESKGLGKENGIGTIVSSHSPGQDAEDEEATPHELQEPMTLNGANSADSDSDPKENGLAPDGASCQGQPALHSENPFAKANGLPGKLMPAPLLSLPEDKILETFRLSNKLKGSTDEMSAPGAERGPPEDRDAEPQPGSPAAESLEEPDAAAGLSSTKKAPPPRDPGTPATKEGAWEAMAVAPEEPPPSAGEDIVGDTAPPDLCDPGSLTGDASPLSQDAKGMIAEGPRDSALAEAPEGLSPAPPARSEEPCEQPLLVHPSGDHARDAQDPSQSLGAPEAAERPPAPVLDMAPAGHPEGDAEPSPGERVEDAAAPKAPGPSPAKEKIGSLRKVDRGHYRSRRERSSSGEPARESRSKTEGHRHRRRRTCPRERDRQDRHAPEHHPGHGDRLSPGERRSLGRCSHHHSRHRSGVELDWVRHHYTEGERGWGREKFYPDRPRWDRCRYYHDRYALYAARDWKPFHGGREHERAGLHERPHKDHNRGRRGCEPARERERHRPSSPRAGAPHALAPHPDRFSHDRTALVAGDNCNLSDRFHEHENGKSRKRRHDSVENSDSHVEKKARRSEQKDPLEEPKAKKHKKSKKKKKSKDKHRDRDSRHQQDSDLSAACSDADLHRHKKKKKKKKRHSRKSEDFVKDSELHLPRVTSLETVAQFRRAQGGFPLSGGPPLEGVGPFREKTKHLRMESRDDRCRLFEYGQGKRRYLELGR
Procedure, shortened: (§1)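 The table lists average log2 ratios of fragment over vehicle, from an unpaired t-test on global-median-normalised Spectronaut label-free quantities. Proteins with ≥2 unique peptides were used. Samples were HEK293T lysate (495 µg) treated in triplicate with fragment at 200 µM or vehicle for 3 h, then with Biotin-Ahx-Ub-VS (0.5 µM final) for 1 h, with labelled DUBs NeutrAvidin-enriched and run by diaPASEF LC-MS/MS.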

[2] = molecular target: USP46 (UniProt P62068)
USP46, sequence (P62068 whole entry): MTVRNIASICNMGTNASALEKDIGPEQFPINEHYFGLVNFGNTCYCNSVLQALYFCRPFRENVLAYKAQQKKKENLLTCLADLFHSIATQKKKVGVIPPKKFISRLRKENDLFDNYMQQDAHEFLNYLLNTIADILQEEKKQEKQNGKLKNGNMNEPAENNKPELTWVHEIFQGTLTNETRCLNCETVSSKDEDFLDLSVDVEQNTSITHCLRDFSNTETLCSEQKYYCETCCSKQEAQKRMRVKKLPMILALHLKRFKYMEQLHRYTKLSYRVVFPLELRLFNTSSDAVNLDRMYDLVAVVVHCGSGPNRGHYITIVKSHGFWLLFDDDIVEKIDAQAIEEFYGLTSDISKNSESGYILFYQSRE
Procedure, shortened: as §1

[3] = molecular target: T2, USP47 (UniProt Q96K76)
T2 sequence (whole entry): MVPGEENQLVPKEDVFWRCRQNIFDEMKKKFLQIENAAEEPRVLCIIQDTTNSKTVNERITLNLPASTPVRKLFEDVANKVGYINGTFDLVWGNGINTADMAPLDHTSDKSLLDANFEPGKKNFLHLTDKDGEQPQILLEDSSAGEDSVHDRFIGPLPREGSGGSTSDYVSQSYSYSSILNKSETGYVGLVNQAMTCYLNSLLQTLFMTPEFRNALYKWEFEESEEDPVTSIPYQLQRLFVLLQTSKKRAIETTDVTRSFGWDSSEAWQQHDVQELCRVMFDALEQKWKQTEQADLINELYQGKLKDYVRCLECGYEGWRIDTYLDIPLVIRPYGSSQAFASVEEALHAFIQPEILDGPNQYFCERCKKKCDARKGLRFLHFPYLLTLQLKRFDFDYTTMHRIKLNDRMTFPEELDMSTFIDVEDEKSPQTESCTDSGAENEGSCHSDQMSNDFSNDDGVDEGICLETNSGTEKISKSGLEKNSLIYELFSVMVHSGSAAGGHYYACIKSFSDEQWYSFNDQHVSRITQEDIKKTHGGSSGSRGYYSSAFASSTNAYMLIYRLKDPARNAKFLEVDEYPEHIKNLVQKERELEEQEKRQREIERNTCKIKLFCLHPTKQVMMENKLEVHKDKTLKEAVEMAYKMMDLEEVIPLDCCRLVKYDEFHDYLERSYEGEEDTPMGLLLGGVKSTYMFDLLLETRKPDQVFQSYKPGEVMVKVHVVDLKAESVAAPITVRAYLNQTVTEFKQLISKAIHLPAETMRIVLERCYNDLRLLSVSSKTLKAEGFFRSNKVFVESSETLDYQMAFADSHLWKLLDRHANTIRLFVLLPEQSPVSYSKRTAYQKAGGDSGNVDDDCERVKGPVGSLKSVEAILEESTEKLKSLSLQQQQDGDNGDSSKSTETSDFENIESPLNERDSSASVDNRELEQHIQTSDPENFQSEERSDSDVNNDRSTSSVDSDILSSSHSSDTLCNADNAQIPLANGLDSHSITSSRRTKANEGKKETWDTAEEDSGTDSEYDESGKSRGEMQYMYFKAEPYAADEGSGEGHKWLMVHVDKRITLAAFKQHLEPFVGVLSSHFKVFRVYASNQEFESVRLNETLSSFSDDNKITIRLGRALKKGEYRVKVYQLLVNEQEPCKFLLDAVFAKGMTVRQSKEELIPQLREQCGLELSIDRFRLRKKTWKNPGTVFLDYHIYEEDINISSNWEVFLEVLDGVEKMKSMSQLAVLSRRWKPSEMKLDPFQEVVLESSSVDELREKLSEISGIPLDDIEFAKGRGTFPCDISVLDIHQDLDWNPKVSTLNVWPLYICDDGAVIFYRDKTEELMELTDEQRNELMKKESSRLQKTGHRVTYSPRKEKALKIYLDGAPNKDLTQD
Procedure, shortened: as §1

[4] = molecular target: T3, USP48 (UniProt Q86UV5)
T3 sequence (whole entry): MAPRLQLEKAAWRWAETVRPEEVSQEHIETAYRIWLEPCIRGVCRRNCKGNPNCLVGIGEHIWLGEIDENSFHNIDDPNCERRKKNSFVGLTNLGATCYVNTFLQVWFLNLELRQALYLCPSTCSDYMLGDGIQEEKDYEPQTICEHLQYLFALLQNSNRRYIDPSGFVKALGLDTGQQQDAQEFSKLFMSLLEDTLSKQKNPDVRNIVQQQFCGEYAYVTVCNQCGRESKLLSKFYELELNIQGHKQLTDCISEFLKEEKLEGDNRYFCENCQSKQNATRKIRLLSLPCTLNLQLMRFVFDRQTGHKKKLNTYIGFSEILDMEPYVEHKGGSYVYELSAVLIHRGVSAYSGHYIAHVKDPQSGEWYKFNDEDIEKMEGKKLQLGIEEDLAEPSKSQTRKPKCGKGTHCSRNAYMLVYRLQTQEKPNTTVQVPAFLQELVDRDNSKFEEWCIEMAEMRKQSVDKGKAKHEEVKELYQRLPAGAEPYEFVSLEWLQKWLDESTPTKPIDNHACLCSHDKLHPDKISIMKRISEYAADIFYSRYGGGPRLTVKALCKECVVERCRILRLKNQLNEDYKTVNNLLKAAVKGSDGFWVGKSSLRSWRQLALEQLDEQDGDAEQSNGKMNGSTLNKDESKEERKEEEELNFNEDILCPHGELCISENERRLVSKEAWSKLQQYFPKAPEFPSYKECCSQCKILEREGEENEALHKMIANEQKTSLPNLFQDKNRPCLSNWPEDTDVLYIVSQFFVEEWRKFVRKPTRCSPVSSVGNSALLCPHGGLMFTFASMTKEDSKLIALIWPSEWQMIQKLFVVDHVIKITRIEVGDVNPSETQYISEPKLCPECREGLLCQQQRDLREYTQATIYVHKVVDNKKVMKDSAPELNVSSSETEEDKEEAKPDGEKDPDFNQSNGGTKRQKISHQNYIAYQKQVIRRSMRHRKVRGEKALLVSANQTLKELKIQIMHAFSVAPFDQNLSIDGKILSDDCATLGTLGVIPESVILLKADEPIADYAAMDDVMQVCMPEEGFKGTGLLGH
Procedure, shortened: as §1

[5] = molecular target: T4, USP5 (UniProt P45974)
T4 sequence (whole entry): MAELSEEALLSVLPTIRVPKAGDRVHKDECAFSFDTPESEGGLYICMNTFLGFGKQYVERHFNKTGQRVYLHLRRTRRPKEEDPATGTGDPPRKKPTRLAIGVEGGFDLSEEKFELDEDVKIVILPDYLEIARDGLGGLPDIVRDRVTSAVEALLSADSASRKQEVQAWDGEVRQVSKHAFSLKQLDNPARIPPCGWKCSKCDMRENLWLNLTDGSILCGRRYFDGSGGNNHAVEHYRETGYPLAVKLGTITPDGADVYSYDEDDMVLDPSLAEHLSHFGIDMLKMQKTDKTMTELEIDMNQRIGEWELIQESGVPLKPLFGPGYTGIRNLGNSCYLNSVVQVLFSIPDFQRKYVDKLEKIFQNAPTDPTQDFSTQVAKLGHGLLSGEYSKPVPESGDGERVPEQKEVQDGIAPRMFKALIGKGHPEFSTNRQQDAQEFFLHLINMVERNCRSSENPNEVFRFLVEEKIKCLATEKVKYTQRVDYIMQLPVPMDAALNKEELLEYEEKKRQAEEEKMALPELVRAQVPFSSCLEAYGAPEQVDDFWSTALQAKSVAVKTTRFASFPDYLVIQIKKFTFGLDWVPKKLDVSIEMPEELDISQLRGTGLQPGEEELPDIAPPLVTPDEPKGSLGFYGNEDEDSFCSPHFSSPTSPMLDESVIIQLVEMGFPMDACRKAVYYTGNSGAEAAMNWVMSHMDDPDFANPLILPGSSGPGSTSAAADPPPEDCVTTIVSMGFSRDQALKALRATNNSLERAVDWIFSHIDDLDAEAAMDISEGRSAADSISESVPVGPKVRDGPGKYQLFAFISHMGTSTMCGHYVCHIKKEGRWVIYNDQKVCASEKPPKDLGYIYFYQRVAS
Procedure, shortened: as §1

[6] = molecular target: USP54 (UniProt Q70EL1)
USP54, sequence (Q70EL1 whole entry): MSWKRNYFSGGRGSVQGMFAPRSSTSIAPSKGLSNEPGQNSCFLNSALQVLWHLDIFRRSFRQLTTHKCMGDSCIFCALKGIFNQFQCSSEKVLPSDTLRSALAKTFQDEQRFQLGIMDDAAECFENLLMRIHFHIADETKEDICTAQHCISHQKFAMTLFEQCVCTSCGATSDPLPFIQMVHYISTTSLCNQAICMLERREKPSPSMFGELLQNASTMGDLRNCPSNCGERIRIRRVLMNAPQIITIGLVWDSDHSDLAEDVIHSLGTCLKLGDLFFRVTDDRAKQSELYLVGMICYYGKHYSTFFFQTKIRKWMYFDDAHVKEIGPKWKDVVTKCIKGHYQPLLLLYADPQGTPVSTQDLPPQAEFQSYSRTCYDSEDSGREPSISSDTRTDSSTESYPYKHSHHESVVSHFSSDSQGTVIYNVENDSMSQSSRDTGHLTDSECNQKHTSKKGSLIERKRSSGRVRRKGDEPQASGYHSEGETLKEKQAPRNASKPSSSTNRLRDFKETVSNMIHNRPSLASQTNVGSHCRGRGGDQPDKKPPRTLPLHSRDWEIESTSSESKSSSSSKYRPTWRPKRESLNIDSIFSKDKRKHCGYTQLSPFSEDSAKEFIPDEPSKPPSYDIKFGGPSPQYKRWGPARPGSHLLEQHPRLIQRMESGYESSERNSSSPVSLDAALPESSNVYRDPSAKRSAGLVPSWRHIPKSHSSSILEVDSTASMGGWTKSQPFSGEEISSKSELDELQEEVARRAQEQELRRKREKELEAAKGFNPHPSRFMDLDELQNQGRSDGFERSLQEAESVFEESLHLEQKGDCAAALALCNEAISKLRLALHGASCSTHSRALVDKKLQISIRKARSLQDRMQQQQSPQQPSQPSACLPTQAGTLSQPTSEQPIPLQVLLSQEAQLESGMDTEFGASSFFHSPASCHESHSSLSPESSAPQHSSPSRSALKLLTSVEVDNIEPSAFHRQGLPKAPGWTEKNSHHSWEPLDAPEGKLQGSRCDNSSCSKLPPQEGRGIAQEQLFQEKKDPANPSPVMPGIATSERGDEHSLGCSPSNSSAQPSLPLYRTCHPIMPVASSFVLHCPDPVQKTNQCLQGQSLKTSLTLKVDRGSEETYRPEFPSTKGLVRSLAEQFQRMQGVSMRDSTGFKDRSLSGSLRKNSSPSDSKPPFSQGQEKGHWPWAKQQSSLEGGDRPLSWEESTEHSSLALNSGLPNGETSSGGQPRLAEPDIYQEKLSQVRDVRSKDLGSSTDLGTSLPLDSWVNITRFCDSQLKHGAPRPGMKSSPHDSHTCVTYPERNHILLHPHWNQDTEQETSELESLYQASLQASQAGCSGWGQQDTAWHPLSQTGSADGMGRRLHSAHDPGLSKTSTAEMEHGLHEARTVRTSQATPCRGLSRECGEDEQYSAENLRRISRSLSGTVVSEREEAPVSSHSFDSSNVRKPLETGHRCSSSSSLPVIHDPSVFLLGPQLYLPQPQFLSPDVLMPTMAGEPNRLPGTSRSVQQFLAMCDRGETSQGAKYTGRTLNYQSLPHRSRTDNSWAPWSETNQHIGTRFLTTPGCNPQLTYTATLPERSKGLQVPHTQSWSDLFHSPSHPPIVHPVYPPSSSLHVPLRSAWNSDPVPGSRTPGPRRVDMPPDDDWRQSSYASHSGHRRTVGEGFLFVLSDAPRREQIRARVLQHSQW
Procedure, shortened: as §1

[7] = molecular target: USP7 (UniProt Q93009)
USP7, sequence (Q93009 whole entry, looked up): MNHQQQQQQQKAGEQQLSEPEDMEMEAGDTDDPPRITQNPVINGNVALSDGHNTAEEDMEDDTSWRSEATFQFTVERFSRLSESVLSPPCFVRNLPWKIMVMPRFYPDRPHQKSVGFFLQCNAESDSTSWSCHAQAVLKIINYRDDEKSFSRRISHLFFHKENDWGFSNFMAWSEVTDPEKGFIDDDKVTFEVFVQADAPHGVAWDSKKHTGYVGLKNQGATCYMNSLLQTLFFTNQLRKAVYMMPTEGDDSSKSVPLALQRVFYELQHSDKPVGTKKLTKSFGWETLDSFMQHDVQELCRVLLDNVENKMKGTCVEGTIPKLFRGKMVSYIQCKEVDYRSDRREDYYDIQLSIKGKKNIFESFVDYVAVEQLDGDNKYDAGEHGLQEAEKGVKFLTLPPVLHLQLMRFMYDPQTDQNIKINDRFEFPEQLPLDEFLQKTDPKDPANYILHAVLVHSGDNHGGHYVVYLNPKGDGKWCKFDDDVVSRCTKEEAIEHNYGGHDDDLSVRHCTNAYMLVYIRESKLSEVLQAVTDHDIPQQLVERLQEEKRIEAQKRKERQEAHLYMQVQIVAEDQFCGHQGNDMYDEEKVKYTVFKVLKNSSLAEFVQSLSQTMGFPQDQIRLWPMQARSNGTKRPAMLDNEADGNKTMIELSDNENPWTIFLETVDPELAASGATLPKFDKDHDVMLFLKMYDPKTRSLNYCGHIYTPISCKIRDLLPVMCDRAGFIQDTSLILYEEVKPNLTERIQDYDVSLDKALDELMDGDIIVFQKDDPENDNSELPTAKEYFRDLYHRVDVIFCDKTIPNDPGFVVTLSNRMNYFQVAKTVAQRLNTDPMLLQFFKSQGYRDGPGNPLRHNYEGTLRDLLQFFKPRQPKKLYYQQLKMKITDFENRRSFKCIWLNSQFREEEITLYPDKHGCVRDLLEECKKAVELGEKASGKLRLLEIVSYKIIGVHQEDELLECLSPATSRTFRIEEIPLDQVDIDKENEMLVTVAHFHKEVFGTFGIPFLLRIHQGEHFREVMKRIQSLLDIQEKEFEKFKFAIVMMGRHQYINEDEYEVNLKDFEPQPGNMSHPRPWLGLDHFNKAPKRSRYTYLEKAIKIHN
Procedure, shortened: as §1

[8] = molecular target: T5, USP8 (UniProt P40818)
T5 sequence (whole entry): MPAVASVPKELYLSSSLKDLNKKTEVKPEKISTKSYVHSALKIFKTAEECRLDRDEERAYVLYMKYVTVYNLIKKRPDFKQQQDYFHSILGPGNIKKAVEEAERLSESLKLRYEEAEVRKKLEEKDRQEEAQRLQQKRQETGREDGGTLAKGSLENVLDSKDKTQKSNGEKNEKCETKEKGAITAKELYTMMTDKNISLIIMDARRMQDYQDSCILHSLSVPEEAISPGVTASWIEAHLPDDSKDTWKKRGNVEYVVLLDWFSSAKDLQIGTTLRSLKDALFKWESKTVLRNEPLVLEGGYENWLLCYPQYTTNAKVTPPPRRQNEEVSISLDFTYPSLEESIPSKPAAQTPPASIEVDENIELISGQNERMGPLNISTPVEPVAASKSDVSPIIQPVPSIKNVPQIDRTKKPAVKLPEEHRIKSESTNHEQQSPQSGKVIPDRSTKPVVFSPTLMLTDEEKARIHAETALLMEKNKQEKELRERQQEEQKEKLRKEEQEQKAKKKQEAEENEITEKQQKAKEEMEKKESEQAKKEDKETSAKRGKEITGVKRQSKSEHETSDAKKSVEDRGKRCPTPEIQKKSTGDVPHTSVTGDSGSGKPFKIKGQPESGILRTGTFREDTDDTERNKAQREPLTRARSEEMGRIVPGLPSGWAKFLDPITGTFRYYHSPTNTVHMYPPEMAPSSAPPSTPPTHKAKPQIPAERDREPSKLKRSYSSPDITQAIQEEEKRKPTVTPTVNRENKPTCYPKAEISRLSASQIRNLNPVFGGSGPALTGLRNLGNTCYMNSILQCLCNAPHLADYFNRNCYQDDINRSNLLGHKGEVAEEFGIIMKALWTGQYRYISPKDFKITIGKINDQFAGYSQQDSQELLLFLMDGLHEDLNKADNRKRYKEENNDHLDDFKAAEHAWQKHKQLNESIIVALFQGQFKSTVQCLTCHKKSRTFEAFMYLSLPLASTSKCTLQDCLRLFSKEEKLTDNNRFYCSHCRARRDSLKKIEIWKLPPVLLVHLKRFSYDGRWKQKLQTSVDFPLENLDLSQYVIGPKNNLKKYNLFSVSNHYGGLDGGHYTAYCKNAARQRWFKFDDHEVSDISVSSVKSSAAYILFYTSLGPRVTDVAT
Procedure, shortened: as §1

[9] = molecular target: USP9X (UniProt Q93008)
Procedure, shortened: as §1

[10] = molecular target: UniProt O00487
UniProt O00487, sequence (O00487 whole entry): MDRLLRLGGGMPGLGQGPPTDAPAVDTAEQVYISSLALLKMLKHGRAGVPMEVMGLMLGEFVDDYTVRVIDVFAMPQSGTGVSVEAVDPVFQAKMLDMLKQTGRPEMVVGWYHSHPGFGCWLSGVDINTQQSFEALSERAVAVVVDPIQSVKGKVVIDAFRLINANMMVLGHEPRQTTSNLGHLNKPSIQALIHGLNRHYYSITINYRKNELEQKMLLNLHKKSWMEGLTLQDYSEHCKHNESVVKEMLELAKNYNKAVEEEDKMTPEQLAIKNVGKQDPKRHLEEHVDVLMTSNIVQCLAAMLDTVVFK
Procedure, shortened: as §1

Measured: log2 ratio of Biotin-Ahx-Ub-VS probe labelling

O=C(CCl)NC1CCC2(CC1)OCCO2
inactive: [1] -0.0532 | [2] -0.121 | [3] 0.154 | [4] -0.263 | [5] -0.0178 | [6] 0.457 | [7] -0.157 | [8] -0.255 | [9] -0.361 | [10] -0.145

Cc1cc(NC(=O)CCl)n(-c2ccccc2)n1
inactive: [1] 0.45 | [2] -0.023 | [3] -0.584 | [4] 0.128 | [5] -0.00592 | [6] -0.0011 | [7] -0.0104 | [8] -0.118 | [9] 0.0409 | [10] -0.0689

CC1Cc2ccccc2N1C(=O)CCl (stereo not given)
inactive: [1] -0.0391 | [2] -0.226 | [3] -0.675 | [4] -0.686 | [5] 0.363 | [6] 0.538 | [8] -0.238 | [9] -0.267 | [10] -0.194
active: [7] -1.33

O=C(CCl)NCc1cccc(F)c1
inactive: [1] -0.105 | [2] 0.151 | [3] -0.193 | [4] -0.0573 | [5] 0.1 | [6] 0.396 | [7] -0.069 | [8] -0.0486 | [9] 0.0745 | [10] -0.0795
